A selection: hits, their analogues and other compounds. The true share with any hit is near 4.6%.
NALP3 yeast inh: blocks the NALP3 inflammasome reconstituted in yeast. 330,000 tested, 0.39% active. Yeast reconstituted NLRP3/ASC/caspase-1, beta-gal luminescence, 24 h. inhibition, % at 10 µM;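 active means inhibition of 50% or more; inactive means inhibition below 50%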
TIM10 inh: growth inhibitors of TIM10 yeast strain; 330,000 tested, 1.4% active; inhibition, % at 10 µM; AID 463195; S. cerevisiae TIM10 strain growth, BacTiter-Glo luminescence, 24 h;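 active means inhibition of 40% or more at the single tested concentration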;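 further: wild-type TIM10 isogenic control strain grown at permissive 25 °C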
SKKanGAS inh: blocks kanamycin growth of S. pyogenes SKKanGAS strain | 300,000 tested, 1.3% active | BacTiter-Glo, 6 h | AID 1662 | inhibition, % at 7.5 µM;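 active means mean replicate score, as percent of positive control median, at least 50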;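 further: strain carries kanamycin resistance gene driven by streptokinase promoter and grows in 40 µg/ml kanamycin; loss of luminescence reflects streptokinase promoter inhibition or plain growth inhibition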
tim23-1 inh: growth inhibitors of tim23-1 mutant yeast. 330,000 tested, 1.3% active. AID 463212. inhibition, % at 20 µM. S. cerevisiae tim23-1 growth, BacTiter-Glo luminescence, 24 h;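 active means growth inhibition of the mutant yeast at or above 50%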;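 further: temperature-sensitive mutant grown at 25 °C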
tim10-1 inh: growth inhibitors of tim10-1 mutant yeast; AID 463190; inhibition, % at 20 µM; S. cerevisiae tim10-1 ts strain growth, BacTiter-Glo, 24 h; 330,000 tested, 2.2% active;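 active means inhibition of at least 40%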;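 further: mutant grown at 25 °C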
tim10-1 conf: confirmation of tim10-1 mutant yeast growth inhibitors. S. cerevisiae tim10-1 ts strain growth, BacTiter-Glo, 24 h. shares compounds with tim10-1 inh. 7,400 tested, 56% active. inhibition, % at 20 µM;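 active means inhibition of yeast growth at or above a set limit in either of two repeat tests at 20 µM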;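 further: tim10-1 mutant grown at permissive 25 °C to find synthetic lethal compounds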
A number is an active result.

What do the screens show for `CCOc1ccccc1NC(=O)CCSc1nc2n[nH]c(C)c2c(=N)n1-c1ccccc1Cl`?
NALP3 yeast inh: inactive; TIM10 inh: inactive; SKKanGAS inh: inactive; tim23-1 inh: inactive; tim10-1 inh: inactive

What do the screens show for `CC(C)CNC(=O)/C(C#N)=C1\N=C(NC(=O)c2ccco2)c2ccccc21`?
NALP3 yeast inh: inactive; TIM10 inh: inactive; SKKanGAS inh: inactive; tim23-1 inh: inactive; tim10-1 inh: 46.8; tim10-1 conf: inactive

What do the screens show for `CCCc1cc(=O)[nH]c(SCC(=O)Nc2ccc(Cl)c(S(=O)(=O)N3CCOCC3)c2)n1`?
NALP3 yeast inh: inactive; TIM10 inh: inactive; tim23-1 inh: inactive; tim10-1 inh: inactive

How did S=C(Nc1ccc2[nH]ccc2c1)NC1CCCCC1 do in these assays?
NALP3 yeast inh: inactive; TIM10 inh: inactive; SKKanGAS inh: inactive; tim23-1 inh: inactive; tim10-1 inh: 42; tim10-1 conf: inactive

What do the screens show for `O=[N+]([O-])c1cc(/C=N/O)ccc1SCc1ccccc1Cl`?
NALP3 yeast inh: inactive; TIM10 inh: inactive; SKKanGAS inh: inactive; tim23-1 inh: inactive; tim10-1 inh: 47; tim10-1 conf: inactive

What do the screens show for `Cc1ccc(-c2csc(N3CCN(CCCn4c(-c5ccncc5)nc5ccccc54)CC3)n2)cc1`?
NALP3 yeast inh: inactive; TIM10 inh: inactive; SKKanGAS inh: inactive; tim23-1 inh: inactive; tim10-1 inh: 40; tim10-1 conf: inactive

What do the screens show for `CCN(CC)CCN(C(=O)c1cc2ccccc2cc1OC)c1nc2ccc(OC)cc2s1`?
NALP3 yeast inh: inactive; TIM10 inh: inactive; SKKanGAS inh: inactive; tim23-1 inh: inactive; tim10-1 inh: 56; tim10-1 conf: inactive

Results for CC1=NN(C(=O)c2ccc(Cn3nc(C)c(Br)c3C)cc2)C(O)(C(F)(F)F)C1 (configuration not stated) ?
NALP3 yeast inh: inactive; TIM10 inh: inactive; SKKanGAS inh: inactive; tim23-1 inh: inactive; tim10-1 inh: 41; tim10-1 conf: inactive

What do the screens show for `Cc1cc(O)ccc1Nc1nc(-c2cccs2)cs1`?
NALP3 yeast inh: inactive; TIM10 inh: inactive; SKKanGAS inh: inactive; tim23-1 inh: inactive; tim10-1 inh: inactive

Results for CN(C)CCCN(C(=O)c1ccc([N+](=O)[O-])s1)c1nc2cc3c(cc2s1)OCCO3 ?
NALP3 yeast inh: inactive; TIM10 inh: inactive; SKKanGAS inh: inactive; tim23-1 inh: inactive; tim10-1 inh: 43; tim10-1 conf: 39

What do the screens show for `COc1ccc([C@H]2[C@H]3C=CC[C@@H](C)[C@@H]3C(=O)N2Cc2ccccc2)cc1Cl`?
NALP3 yeast inh: inactive; TIM10 inh: inactive; SKKanGAS inh: inactive; tim23-1 inh: inactive; tim10-1 inh: 42; tim10-1 conf: inactive

How did Cc1ccc(-n2cc(-c3ccc([N+](=O)[O-])cc3)[nH]c2=S)c(C)c1 do in these assays?
NALP3 yeast inh: inactive; TIM10 inh: inactive; SKKanGAS inh: inactive; tim23-1 inh: inactive; tim10-1 inh: 46; tim10-1 conf: 35

How did O=C(CCCSc1ccc(Cl)cc1)Nc1cc(S(=O)(=O)N2CCOCC2)ccc1O do in these assays?
NALP3 yeast inh: inactive; TIM10 inh: inactive; tim23-1 inh: inactive; tim10-1 inh: inactive

What do the screens show for `CC(C)N(Cc1nc(-c2ccccc2)no1)C(=O)c1ccc2c(c1)OCO2`?
NALP3 yeast inh: inactive; TIM10 inh: inactive; SKKanGAS inh: inactive; tim23-1 inh: inactive; tim10-1 inh: 81.1; tim10-1 conf: inactive

How did Cc1ccc(/C=N/n2c(C)nc3ccccc3c2=O)o1 do in these assays?
NALP3 yeast inh: inactive; TIM10 inh: inactive; SKKanGAS inh: inactive; tim23-1 inh: inactive; tim10-1 inh: inactive

How did Nc1cccnc1Sc1cccc(Cl)c1 do in these assays?
NALP3 yeast inh: inactive; TIM10 inh: inactive; SKKanGAS inh: inactive; tim23-1 inh: inactive; tim10-1 inh: 41; tim10-1 conf: inactive

How did O=C(Oc1ccc(Br)cc1C(=S)N1CCCCC1)c1cc([N+](=O)[O-])cc([N+](=O)[O-])c1 do in these assays?
NALP3 yeast inh: inactive; TIM10 inh: inactive; SKKanGAS inh: inactive; tim23-1 inh: inactive; tim10-1 inh: 51; tim10-1 conf: inactive

Results for Cc1ccccc1N/N=C/c1c(C)nc2ccccn12 ?
NALP3 yeast inh: inactive; TIM10 inh: inactive; SKKanGAS inh: inactive; tim23-1 inh: inactive; tim10-1 inh: 44.9; tim10-1 conf: inactive

What do the screens show for `Fc1cccc(-c2cc3nc4c(c(NCc5ccco5)n3n2)CCCC4)c1`?
NALP3 yeast inh: inactive; TIM10 inh: inactive; SKKanGAS inh: inactive; tim23-1 inh: inactive; tim10-1 inh: 50; tim10-1 conf: 35

How did Cc1c(C(=O)NN)nc2ccccn12 do in these assays?
NALP3 yeast inh: inactive; TIM10 inh: inactive; SKKanGAS inh: inactive; tim23-1 inh: inactive; tim10-1 inh: inactive

How did CCOc1cccc2cc(-c3nnc(NCc4ccco4)s3)c(=O)oc12 do in these assays?
NALP3 yeast inh: inactive; TIM10 inh: inactive; SKKanGAS inh: inactive; tim23-1 inh: inactive; tim10-1 inh: 40.4; tim10-1 conf: inactive

How did Cc1cc(C)c(NC(=O)CSc2nnc(CNC(=O)c3ccco3)o2)c(C)c1 do in these assays?
NALP3 yeast inh: inactive; TIM10 inh: inactive; SKKanGAS inh: inactive; tim23-1 inh: inactive; tim10-1 inh: inactive

What do the screens show for `CCOC(=O)c1cnc2c(C(F)(F)F)cccc2c1N1CCN(C)CC1`?
NALP3 yeast inh: inactive; TIM10 inh: inactive; SKKanGAS inh: inactive; tim23-1 inh: inactive; tim10-1 inh: inactive

What do the screens show for `CNc1sc(C(=O)c2ccccc2F)c(N)c1-c1nc2ccccc2s1`?
NALP3 yeast inh: inactive; TIM10 inh: inactive; SKKanGAS inh: inactive; tim23-1 inh: inactive; tim10-1 inh: 46.5; tim10-1 conf: 35.1

How did O=C(O)c1cc2ccc3cccc4ccc(c1)c2c34 do in these assays?
NALP3 yeast inh: inactive; TIM10 inh: inactive; SKKanGAS inh: inactive; tim23-1 inh: inactive; tim10-1 inh: 43; tim10-1 conf: inactive

What do the screens show for `Cc1ccnc(NS(=O)(=O)c2ccc(-n3cccn3)cc2)c1`?
NALP3 yeast inh: inactive; TIM10 inh: inactive; SKKanGAS inh: inactive; tim23-1 inh: inactive; tim10-1 inh: inactive

What do the screens show for `Nc1nc2c(s1)COc1ccccc1-2`?
NALP3 yeast inh: inactive; TIM10 inh: inactive; SKKanGAS inh: inactive; tim23-1 inh: inactive; tim10-1 inh: inactive

How did O=C(CCl)Nc1cccc(S(=O)(=O)N2CCCCCC2)c1 do in these assays?
NALP3 yeast inh: inactive; TIM10 inh: inactive; SKKanGAS inh: inactive; tim23-1 inh: inactive; tim10-1 inh: 41; tim10-1 conf: 34

What do the screens show for `CC12CCC(C(=O)NC(c3ccccc3)c3ccccc3)(OC1=O)C2(C)C` (configuration not stated)?
NALP3 yeast inh: inactive; TIM10 inh: inactive; SKKanGAS inh: inactive; tim23-1 inh: inactive; tim10-1 inh: 42; tim10-1 conf: inactive

What do the screens show for `O=C(COc1ccc(F)cc1Br)NCCCN1CCCC1=O`?
NALP3 yeast inh: inactive; TIM10 inh: inactive; tim23-1 inh: inactive; tim10-1 inh: inactive

Screening results from PubChem.
